A short description of assay [1]: inhibitors of TNFa-induced NFkB p65 translocation, primary screen, imaging, HUVEC, MLSMR starter and 10KST1 sets (AID 438;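 active = inhibition above 20% together with a positive visual image hit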;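 also: compound added about 3h40 before a 20 min TNFalpha stimulation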;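 as to inhibition: signal is the nuclear over cytoplasmic p65 intensity ratio per well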). As to conditions: HUVEC TNFa-induced p65 nuclear translocation; cell count: measured here: nuclei count (cytotoxicity indicator), at 2.08 µM; inhibition: at 2 µM, stronger effect = higher value, 0% TNFa-plus-vehicle, 100% no-TNFa wells.
The nature of assay [2]: reduction of polyQ htt aggregates in cells – imaging, exon1htt(103Q)mCFP cells, high-content imaging, primary screen (AID 483;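 active = visual image review flags a hit and inhibition of aggregation exceeds 20%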;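 also: compound exposure lasted 3 days before fixation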;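 as to nuclei count: percent of the per-plate median nuclei count of sample wells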). The settings on record: exon1htt(103Q)mCFP cell line, aggregate imaging, at 2 µM; inhibition of aggregation: stronger effect = higher value; nuclei count: measured here: cell count, toxicity.
A short description of assay [3]: endothelial E-selectin expression blockers – imaging, HUVEC, immunofluorescence, MLSMR starter and 10KST1 sets, primary screen (AID 487;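 active = visually confirmed hit in the image check and inhibition above 20%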;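 as to inhibition: signal is fraction of cell area covered by stained E-selectin grains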;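 as to nuclei count: 100% = median nuclei count of all wells on the same plate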). As to conditions: HUVEC TNFalpha-induced E-selectin immunofluorescence imaging, at 2 µM; inhibition: stronger effect = higher value; nuclei count: measured here: cell number, toxicity.
Assay [4] in a line: Primary imaging screen for DUSP6 inhibitors that restore phospho-Erk in transfected HeLa cells, chemical complementation (AID 609;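 active = compounds giving at least 50% inhibition in the cell-based MKP-3 phosphatase rescue imaging test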;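 as to inhibition: phospho-Erk level distribution per well compared with pooled transfected vehicle control wells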). As to conditions: HeLa MKP-3 transfected, phospho-Erk imaging KS statistic, at 10 µM, cells stimulated with TPA for 15 min.
Assay [5] deals with Dual specificity protein phosphatase 6 (Homo sapiens) (UniProt Q16828). The description is as above. The settings on record: HeLa MKP-3 transfected, phospho-Erk imaging KS statistic; at 10 µM; stronger effect = higher value; cells stimulated with TPA for 15 min.
Assay [6] addresses Voltage-gated potassium channel subunit beta-2 (Rattus norvegicus) (UniProt P62483). The assay is described as follows: inhibitors of rat Kvbeta2 reductase activity – biochemical, NADPH fluorescence, primary screen (AID 622;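 active = fluorescence slope higher than the sample average by over 3 SD, cut at about -0.22 in these data, passing the limit was not always enough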;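 also: slope of raw intensity against log time taken from 70 to 1610 s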). As to conditions: recombinant KvBeta, 4-cyanobenzaldehyde reduction, at 10 µM, stronger effect = higher value.
For assay [7] the target is unchanged. The assay is described as follows: enhancers of rat Kvbeta2 NADPH turnover – biochemical, NADPH fluorescence, primary screen (AID 623;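 active = NADPH fluorescence slope more negative than the mean of all samples by about 3 SD, 99.7% confidence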;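 also: fluorescence intensity change per second fitted from 20 to 320 s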). As to conditions: Recombinant KvBeta, NADPH fluorescence decrease slope, 10 min; at 10 µM; stronger effect = lower value.
For assay [8], the target named is Alpha-2C adrenergic receptor (Homo sapiens) (UniProt P18825). The experiment in a line: compounds altering alpha2C-coupled GIRK flux – cell-based, HEK293 alpha2C/GIRK1/2, thallium flux, primary screen (AID 624;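 active = fluorescence slope after compound addition differing from the mean of all screened samples at 99.7% confidence, in either direction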;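 also: slope of fluorescence ratio to pre-addition baseline per second over 15 to 24 s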). As to conditions: thallium flux BTC fluorescence, at 10 µM, actives lie on both sides.
The nature of assay [9]: inhibitors of larval lipid processing in zebrafish, primary screen, whole organism, PED6 fluorescence, gall bladder and intestine (AID 686;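 active = a full or partial loss of lipid-probe fluorescence in the fish gall bladder, intestine or both, judged by eye; inactive = no fluorescence loss, or compound toxic to the fish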;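 also: larvae 5 to 7 days old with five fish per well; signal comes from phospholipase A2 cleavage of quenched PED6 carried via bile; overnight exposure to compound and PED6 before scoring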). The settings on record: Zebrafish larvae PED6 lipid processing, fluorescence scoring; screened at 20 µM (by protocol).
The nature of assay [10]: loss of swimming-algae plug formation – whole organism, Chlamydomonas reinhardtii, WT vs cilia-less mutant, absorbance, 96-well, primary screen (AID 463189).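 Also: 0% = wild type cc124 cells in DMSO and 100% = ciliumless bld1 mutant cells.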 As to conditions: Chlamydomonas reinhardtii gravitaxis, OD600 absorbance, 2 days; at 10 µM; stronger effect = higher value.
Assay [11] in a line: blockers of RIG-like receptor reporter activation – cell-based, Sendai virus stimulus, luciferase, 10K MLSCN set, TLR/RLR signaling modifier project, primary screen (AID 602276;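 active = inhibition at or above 50% at 10 µM; inactive = inhibition below 50%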;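 also: firefly luciferase from ISG56 promoter only with Renilla not read in this screen; 0% = Sendai virus plus DMSO and 100% = medium plus DMSO without virus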). The settings on record: HEK293 RL24 IRF3 luciferase reporter, at 10 µM, stronger effect = higher value.
Assay [12] can be described thus: TLR3 IRF3 reporter activation blockers – cell-based, poly I:C stimulus, luciferase, 10K MLSCN set, primary screen (AID 602277;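 active = inhibition of the reporter signal at or above 50%; inactive = inhibition below 50%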). As to conditions: HEK293-TLR3 RL24 IRF3 luciferase reporter, at 10 µM, stronger effect = higher value.
Where [13] appears, read: measured here: cell density z-score.
The mark [14] stands for this setting: measured here: nuclear c-Myc green intensity z-score.
Setting [15] is: measured here: nuclear pErk red intensity z-score, stronger effect = higher value.

Structures are written as SMILES. “And” between values parts separate entries of the source, which are not always exact repeats. Identical values can stand only once. Some structures have more than one record in an assay (separate samples or runs), and their calls can disagree. The source made the active and inactive calls.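 The calls were made as follows, unless noted: active = inhibition at or above 50% relative to wild type and mutant plate controls; inactive = inhibition below 50%.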

Alpha-2C adrenergic receptor (Homo sapiens), sequence (P18825 whole entry, looked up): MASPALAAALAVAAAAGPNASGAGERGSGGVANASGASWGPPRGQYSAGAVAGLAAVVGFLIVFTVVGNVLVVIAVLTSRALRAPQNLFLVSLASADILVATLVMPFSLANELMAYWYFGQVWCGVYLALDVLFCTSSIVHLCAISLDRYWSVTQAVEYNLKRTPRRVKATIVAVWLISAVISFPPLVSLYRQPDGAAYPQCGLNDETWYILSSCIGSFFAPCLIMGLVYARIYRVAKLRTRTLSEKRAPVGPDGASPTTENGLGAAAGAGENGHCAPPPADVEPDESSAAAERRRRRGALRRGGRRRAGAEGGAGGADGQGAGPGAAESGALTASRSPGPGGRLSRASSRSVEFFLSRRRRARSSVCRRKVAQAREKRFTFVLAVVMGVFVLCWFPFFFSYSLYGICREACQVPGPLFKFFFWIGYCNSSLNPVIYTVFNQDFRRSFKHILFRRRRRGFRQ
Voltage-gated potassium channel subunit beta-2 (Rattus norvegicus), sequence (P62483 whole entry, looked up): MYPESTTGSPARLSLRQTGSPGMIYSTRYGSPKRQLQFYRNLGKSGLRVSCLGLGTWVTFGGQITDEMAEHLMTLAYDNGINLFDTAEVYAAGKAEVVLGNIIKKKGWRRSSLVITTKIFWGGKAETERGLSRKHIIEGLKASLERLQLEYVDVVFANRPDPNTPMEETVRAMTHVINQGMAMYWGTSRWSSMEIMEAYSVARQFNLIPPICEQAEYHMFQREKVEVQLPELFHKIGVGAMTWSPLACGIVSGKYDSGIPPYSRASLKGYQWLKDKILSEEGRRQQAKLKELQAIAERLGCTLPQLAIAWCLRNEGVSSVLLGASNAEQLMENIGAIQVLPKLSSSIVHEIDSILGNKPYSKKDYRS
Dual specificity protein phosphatase 6 (Homo sapiens), sequence (Q16828 whole entry, looked up): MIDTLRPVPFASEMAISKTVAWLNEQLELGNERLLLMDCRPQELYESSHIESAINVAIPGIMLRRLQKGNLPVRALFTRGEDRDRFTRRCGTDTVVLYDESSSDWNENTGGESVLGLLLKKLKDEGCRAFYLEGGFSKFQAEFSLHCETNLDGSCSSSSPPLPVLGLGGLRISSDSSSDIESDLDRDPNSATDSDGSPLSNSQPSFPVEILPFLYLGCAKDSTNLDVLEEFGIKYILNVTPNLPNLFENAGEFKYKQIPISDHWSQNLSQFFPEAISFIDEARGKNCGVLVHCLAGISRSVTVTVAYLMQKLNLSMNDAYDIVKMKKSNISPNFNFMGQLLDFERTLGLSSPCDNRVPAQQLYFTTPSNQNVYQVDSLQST

On to `CC[N+](C)(CC)CCOC(=O)C(O)(c1ccccc1)C1CCCCC1` (stereo not given), for which the cell count in assay [1] came to 475. Moreover, the inhibition in [1] was -3.8% (inactive); in assay [3], -15.1% (inactive); in assay [5], -4.44% (inactive); in assay [10], -14% (inactive); in assay [11], 2.1% (inactive); in [12], 24.6% (inactive). The inhibition of aggregation in assay [2] was 7.2% (inactive). Besides, the nuclei count in assay [2] amounted to 95.4%; in assay [3], 111%. In addition, the z-score in [4] (setting [13]) was -1.3; in [4] (setting [14]), -0.403; in [4] (setting [15]), 0.0665. For the same molecule, the fluorescence slope in [6] is -0.515 (inactive). Also, the NADPH fluorescence slope in [7] is -2.6e-05 (inactive). In addition, the slope in [8] was 0.00498 (inactive). The molecule was called inactive in assay [9].

As for `OCCN1CCN(CCCN2c3ccccc3Sc3ccc(Cl)cc32)CC1`, the cell count in assay [1] is 705. In addition, the inhibition in assay [1] is -3% (inactive); in assay [3], -112% (inactive); in [5], 3.45% (inactive); in assay [10], 3.48% (inactive) and 164% (active); in assay [11] it was 17.3% (inactive); in assay [12], 40.7% (inactive). Besides, in assay [2], the inhibition of aggregation was -20.6% (inactive). In addition, the nuclei count worked out at 109% in assay [2] and 130% in assay [3]. Further, the figures for the z-score in assay [4] (setting [13]), in assay [4] (setting [14]) and in assay [4] (setting [15]) were -0.393, 0.625 and 2.66, respectively. In assay [6], the fluorescence slope was -0.46 (inactive). In addition, the NADPH fluorescence slope in [7] is -5.7e-05 (inactive). In addition, in [8], the slope is 0.0036 (inactive). The result in [9] was inactive.

Turning to `O=c1oc2cc(O)ccc2c2oc3cc(O)ccc3c12`, in assay [1], the cell count came to 610. For the same molecule, the inhibition in [1] was 3.6% (inactive); in assay [3], -22% (inactive); in assay [5], 25.7% (inactive); in [10] it was 6.48% (inactive); in [11], 12.4% (inactive); in assay [12] it was 41.2% (inactive). Besides, the inhibition of aggregation in assay [2] is 11.2% (inactive). The values for the nuclei count in assay [2] and in [3] were 78.7% and 112%, respectively. Besides, the z-score in assay [4] (setting [13]) was 0.528; in [4] (setting [14]), 1.66; in assay [4] (setting [15]), -1.32. For the same molecule, in assay [6], the fluorescence slope was -0.398 (inactive). Besides, the NADPH fluorescence slope in assay [7] is -1e-05 (inactive). Besides, in [8], the slope is 0.00469 (inactive). In addition, in [9], the molecule was classed as inactive.

Turning to `CSc1ccccc1NC(=O)c1c(Br)cnn1C`, the cell count in [1] is 559. Also, the inhibition is -4.3% (inactive) in [1]; 26.1% (inactive) in assay [3]; -2.47% (inactive) in assay [5]; 4.29% (inactive) in [10]; 5.4% (inactive) in [11]; 4.72% (inactive) in assay [12]. In addition, the inhibition of aggregation in assay [2] was 33.5% (active). In addition, the nuclei count in assay [2] stood at 58.2%; in [3] it was 130%. Moreover, the z-score is -0.962 in assay [4] (setting [13]), -0.8 in assay [4] (setting [14]) and 0.479 in assay [4] (setting [15]). In addition, the fluorescence slope in [6] was -0.453 (inactive). Further, in [7], the NADPH fluorescence slope was -5.8e-06 (inactive). For the same molecule, the slope in assay [8] is 0.00569 (inactive). Further, the result in [9] was inactive.

Turning to `CN(C)CCN(Cc1ccccc1)c1ccccn1`, in [1], the cell count was found to be 526. Moreover, the inhibition in [1] was -10.5% (inactive); in assay [3], -31.1% (inactive); in [5], 9.37% (inactive); in assay [10] it was 49.5% (inactive); in assay [11] it was 11.1% (inactive); in assay [12], 33.9% (inactive). In addition, in [2], the inhibition of aggregation is 18.7% (inactive). Moreover, the nuclei count came to 98.3% in assay [2] and 109% in [3]. Moreover, the z-score in assay [4] (setting [13]) is -0.393; in assay [4] (setting [14]), 0.385; in assay [4] (setting [15]) it was -0.67. The fluorescence slope in [6] is -0.432 (inactive). Moreover, the NADPH fluorescence slope in [7] is -8.6e-05 (inactive). In addition, in [8], the slope was 0.00588 (inactive). In addition, the molecule was called inactive in assay [9].

As for `Cc1noc(COc2ccccc2OCC(O)CNC(C)(C)C)n1` (stereo not given), the cell count in assay [1] amounted to 623. Moreover, the inhibition in assay [1] was -11.7% (inactive); in assay [3], -52.1% (inactive); in assay [5], -16.8% (inactive); in assay [10] it was -3.71% (inactive); in [11] it was 16.2% (inactive); in assay [12], 99.7% (active). Also, in [2], the inhibition of aggregation is 16.2% (inactive). The nuclei count was 89.4% in assay [2] and 128% in assay [3]. In addition, the results for the z-score in assay [4] (setting [13]), in assay [4] (setting [14]) and in assay [4] (setting [15]) were -0.283, 1.24 and 2.27, respectively. The fluorescence slope in assay [6] is -0.496 (inactive). Moreover, the NADPH fluorescence slope in assay [7] was -2.4e-05 (inactive). In assay [8], the slope is 0.0046 (inactive). The result in [9] was inactive.

With `CNCCCC12CCC(c3ccccc31)c1ccccc12`, the cell count in assay [1] is 541. The inhibition was -4.8% (inactive) in [1]; -80.6% (inactive) in assay [3]; 3.45% (inactive) in assay [5]; 6.33% (inactive) and 2.26% (inactive) in [10]; -23.6% (inactive) in assay [11]; 55.4% (active) in assay [12]. In addition, in [2], the inhibition of aggregation was 19.8% (inactive). In addition, the nuclei count in [2] came to 83.4%; in assay [3], 114%. Further, the z-score in assay [4] (setting [13]) was -1.24; in assay [4] (setting [14]), 0.435; in [4] (setting [15]), 1.73. Moreover, in assay [6], the fluorescence slope was -0.501 (inactive). Moreover, the NADPH fluorescence slope in [7] is -9.7e-05 (inactive). The slope in assay [8] is 0.00463 (inactive). Moreover, the outcome in [9] was inactive.

With `Cc1ncc([N+](=O)[O-])n1CC(O)CCl` (stereo not given), in assay [1], the cell count came out at 546. Besides, the inhibition is -5% (inactive) in assay [1]; -91.7% (inactive) in [3]; 3.45% (inactive) in assay [5]; -0.632% (inactive) in assay [10]; -0.807% (inactive) in [11]; 16.6% (inactive) in assay [12]. In addition, the inhibition of aggregation in [2] was -12.8% (inactive). Also, the nuclei count came to 100% in [2] and 114% in assay [3]. For the same molecule, the z-score was 0.947 in assay [4] (setting [13]), -1.73 in assay [4] (setting [14]) and -1.47 in assay [4] (setting [15]). Moreover, the fluorescence slope in assay [6] is -0.5 (inactive). The NADPH fluorescence slope in assay [7] is 2.8e-05 (inactive). The slope in assay [8] is 0.00498 (inactive). Further, the outcome in assay [9] was inactive.

Turning to `CC[C@]1(O)CC2CN(CCc3c([nH]c4ccccc34)[C@@](C(=O)OC)(c3cc4c(cc3OC)N(C=O)[C@H]3[C@@](O)(C(=O)OC)[C@H](OC(C)=O)[C@]5(CC)C=CCN6CC[C@]43[C@@H]65)C2)C1` (stereo not given in full), in assay [1], the cell count was determined as 496. For the same molecule, the inhibition is 31.7% (active) in assay [1]; -122% (inactive) in assay [3]; 27.9% (inactive) in assay [5]; -2.94% (inactive) in assay [10]; 32.7% (inactive) in assay [11]; 85.7% (active) in [12]. In assay [2], the inhibition of aggregation is -69.9% (inactive). Further, the nuclei count in assay [2] is 1.5%; in [3], 76.8%. Moreover, the figures for the z-score in [4] (setting [13]), in assay [4] (setting [14]) and in assay [4] (setting [15]) were 0.276, -0.499 and 1.19, respectively. In addition, the fluorescence slope in [6] is -0.439 (inactive). The NADPH fluorescence slope in assay [7] is -3.8e-07 (inactive). Moreover, the slope in assay [8] is 0.00563 (inactive). Also, the molecule was called inactive in assay [9].

For `CN(C)[C@@H]1C(=O)C(C(N)=O)=C(O)[C@@]2(O)C(=O)C3=C(O)c4c(O)ccc(Cl)c4[C@@H](O)[C@H]3C[C@@H]12`, the cell count in assay [1] was 524. Also, the inhibition in assay [1] is -3% (inactive); in assay [3] it was -35.1% (inactive); in assay [5], 9.37% (inactive); in [10] it was 54.1% (active) and 88% (active); in assay [11] it was 17.1% (inactive); in assay [12], 24.2% (inactive). The inhibition of aggregation in assay [2] is 77.8% (active). Moreover, the nuclei count in [2] was 96.8%; in assay [3], 93%. Also, the z-score in [4] (setting [13]) was 0.892; in [4] (setting [14]), 0.579; in assay [4] (setting [15]), -1.42. Moreover, the fluorescence slope in [6] is -0.537 (inactive). For the same molecule, the NADPH fluorescence slope in [7] is -2.5e-05 (inactive). Moreover, the slope in assay [8] is 0.00572 (inactive). In addition, the outcome in [9] is “active; no signal in intestine only”.

These data come from PubChem BioAssay.
